# High-throughput results: PubChem BioAssay, National Center for Advancing Translational Sciences (NCATS)
# An excerpt weighted towards active compounds, which were near 19% of everything screened.
# TDP1 cell noCPT: qHTS for Inhibitors of human tyrosyl-DNA phosphodiesterase 1 (TDP1): qHTS in cells in absence of CPT; DT40 Tdp1-/- hTDP1 cells, no CPT, ATP luminescence, 48 h; Potency, µM (titrated, usually from 46.2 µM), without a hit: at the top dose activity change, negative = growth inhibition, most hits filed as inhibitors; actives 15% (n = 420,000); AID 686978, 2013; note: potency is the fitted concentration of half-maximal effect; nearly all actives have a fitted effect of over 55% in size
#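 Cells were dispensed at 400 per well, compounds added by pin tool, plates incubated ≥48 hr at 37 °C, then CellTiter-Glo added for 30 min at room temperature before luminescence reading. Line: DT40 Tdp1-/- complemented with hTDP1; camptothecin omitted.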
# IL-1B inflam inh: inhibitors of inflammasome signaling (IL-1 beta secretion) | THP-1 LPS/ATP IL-1B secretion, AlphaLISA, 16 h; stronger effect = lower value | activity change, % at 57.5 µM | actives 4.7% (n = 360,000); in the data active = activity change below about -50%; inconclusive = mostly about -30% to -49%
#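 THP-1 cells pretreated 1 hr with compounds (up to 57.5 uM final), then stimulated with LPS (250 ng/mL final) plus ATP (1.25 mM final); secreted IL-1B measured by AlphaLISA after 16 hr, decreased signal indicating inhibition.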
# uPA generation: inhibitors of cell surface uPA generation | cell surface uPA generation assay, qHTS | Potency, µM (highest dose often 38.3 µM), for inactives: at the highest dose activity change, negative = inhibition, hits mostly inhibitors | actives 0.31% (n = 330,000) | AID 540303; active = well fitted inhibition curve with a large enough effect; inconclusive = small, poorly fitted or top-dose-only effect; inactive = no such curve, though single readings can be large or run the other way; tested in mouse RAW 264.7 cells; note: potency is the fitted concentration of half-maximal effect; nearly all actives have a fitted effect of over 55% in size
# HT1080NT lethal: kills 2HG-producing HT-1080-NT fibrosarcoma cells | AID 686970 | Potency, µM (highest dose often 46.1 µM), without a hit: top-dose activity, negative = less viability, most hits filed as cytotoxic | HT-1080-NT fibrosarcoma viability, CellTiter-Glo ATP luminescence, 48 h | actives 1.6% (n = 360,000);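 note: NT is the 2HG producing partner of a matched IDH1 knockdown line; potency is the fitted concentration of half-maximal effect; 0% = DMSO-treated cells and -100% = media-only wells without cells; nearly all actives have a fitted effect of over 55% in size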
#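 A 48-hour cytotoxicity screen used HT-1080-NT cells plated 2 hours before compound delivery. ATP-based CellTiter-Glo luminescence measured viability, normalized to DMSO and no-cell controls.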
# HT1080 IDH1KD tx: HT-1080 IDH1 knockdown cell toxicity (counter line). Potency, µM (highest dose often 46.1 µM), for inactives: at the top dose activity, negative = toxicity, usual class: cytotoxic. AID 686971. actives 2% (n = 360,000). HT-1080 IDH1 knockdown viability, ATP luminescence, 48 h;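 note: potency is the fitted concentration of half-maximal effect; 0% = DMSO wells and -100% = cell-free medium wells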
#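 Luminescent ATP read-out (CellTiter-Glo, 10 min at room temperature) after 48 h compound exposure at 37 °C gave viability of IDH1-knockdown HT-1080 cells. Activity was normalised to DMSO and cell-free wells, then fitted as concentration-response curves.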
# DT40 TDP1 CPT: DT40-hTDP1 cell growth loss with CPT; chicken DT40 Tdp1-/-;hTDP1 cells + 20 nM CPT, ATP luminescence, 48 h; Potency, µM (top dose mostly 46.2 µM), without a hit: at the highest dose activity change, negative = growth inhibition, hits mostly inhibitors; actives 12% (n = 420,000); note: potency is the fitted concentration of half-maximal effect; nearly all actives have a fitted effect of over 55% in size
#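 Chicken DT40 Tdp1-/- cells stably complemented with human TDP1 were seeded at 400 cells/well in medium containing 20 nM camptothecin, exposed to pin-transferred compounds, and grown at 37 °C for at least 48 hr. Viability was read as ATP luminescence.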
# The depositor's hits bear a star; u = inconclusive; x = no result given. Unless noted, calls come from the whole dose curve; as a rule, active = well fitted curve in the direction sought with a large enough effect; inconclusive = small, poorly fitted or top-dose-only effect, or another doubt; inactive = no such curve, though single readings can be large; an effect the other way counts as inactive or inconclusive. Unless noted, % is set by controls: 0 for no effect and ±100 for the full control effect.
SMILES,TDP1 cell noCPT,IL-1B inflam inh,uPA generation,HT1080NT lethal,HT1080 IDH1KD tx,DT40 TDP1 CPT
COc1ccccc1N(C)S(=O)(=O)c1ccc(C(=O)Nc2cc(OC)c(OC)c(OC)c2)cc1,12µM*,-17,u,-11%,-15%,16µM*
CC(C)C1C(=O)N(Cc2cn(CC3CCCCC3)nn2)CCS(=O)(=O)N1Cc1ccc(-c2ccc(F)nc2)cc1 (centres undefined),13µM*,u,x,u,u,u
COc1ccc(NC(=O)c2ccco2)cc1NC(=O)C(C)Oc1ccc(Cl)cc1Cl (centres undefined),6.5µM*,x,x,x,x,9.2µM*
O=c1c2ccccc2nnn1CSc1nc2ccccc2c(=O)n1Cc1ccco1,21µM*,0,4%,1%,8%,23µM*
COc1ccc(-c2nc3cnc(Oc4cccc(Cl)c4)nc3n(C[C@H]3CCCO3)c2=O)cc1,-9%,x,x,x,x,-12%
O=[N+]([O-])c1cc(-c2ccccc2)cc([N+](=O)[O-])c1O,18µM*,20,1%,18µM*,u,u
O=C(O)c1ccc(Nc2c3ccccc3nc3ccccc23)cc1,2.1µM*,-13,11%,-18%,-14%,1.3µM*
CC(C)OC(=O)CSc1nc2ccccc2s1,-22%,6,5%,10%,13%,13%
Cc1ccc(O)c(C=Nc2cc(C)ccc2O)c1,5.2µM*,2,-7%,-9%,18%,5.8µM*
CCCNC(=O)C1(C)CCCN(Cc2ccc(C)cc2)C1 (centres undefined),u,19,x,19%,2%,-29%
CNS(=O)(=O)c1cc(Nc2ncnc3sccc23)ccc1C,u,-30,9%,5%,7%,15µM*
CNC(=O)[C@H](Cc1c[nH]c2ccccc12)NC(=O)[C@@H](CC(=O)NO)CC(C)C,31µM*,x,x,x,x,22µM*
CCCCN(C1CCS(=O)(=O)C1)S(=O)(=O)c1cc(C)ccc1C (centres undefined),-26%,6,-1%,5%,5%,-1%
O=C1NC[C@H](Cc2ccccc2)N(C[C@H]2CCCN2C[C@H](Cc2ccccc2)N2C[C@H](Cc3ccccc3)N(CC3CCCCC3)C(=O)C2=O)C1=O,u,-78*,u,u,u,21µM*
CC12CCC(C(=O)NNC(=O)c3ccccc3)(OC1=O)C2(C)C (centres undefined),4%,4,-7%,-2%,-2%,-12%
CCOC(=O)C1(Cc2ccc(OC)cc2)CCN(C(=O)c2cc(C)on2)CC1,u,-10,0%,3%,0%,-26%
Cc1cn2c(=O)c(S(=O)(=O)NCCc3ccccc3)c(C)nc2s1,-7%,x,x,x,x,-23%
Cc1c(CCOC(=O)CC23CC4CC(CC(C4)C2)C3)sc[n+]1CC(=O)c1ccccc1,15µM*,u,u,-22%,u,21µM*
COC(=O)[C@H]1C[C@H](OC(=O)Nc2c(C)noc2C)[C@@]2(O)CN(S(=O)(=O)c3ccc(C)cc3)CC2[C@H]1C(=O)OC (some centres undefined),u,-13,x,14%,6%,-22%
COc1ccccc1-c1nc2ccccc2nc1-c1ccccc1OC,u,8,-2%,8%,2%,u
Cc1ccc(C)c(C(O)c2ncc(-c3ccc(Cl)cc3)[nH]2)c1 (centres undefined),u,24,x,u,u,u
O=C(NCCC(=O)N1CCCC1)c1ccccc1Cl,18%,-4,5%,u,15%,9%
CCS(=O)(=O)c1oc(-c2ccc(F)cc2)nc1S(=O)(=O)c1ccc(Br)cc1,1.2µM*,x,x,x,x,0.92µM*
O=C(C[n+]1cccc(Br)c1)c1ccc(-c2ccccc2)cc1,u,-17,u,-21%,-5%,u
